High-throughput results deposited in PubChem BioAssay by National Center for Advancing Translational Sciences (NCATS).
Compounds with a hit are over-represented: about 9.3% of the library has one in this group of screens.
ELG1 genotoxic: inducers of genotoxicity in HEK293T ELG1-luciferase cells | 330,000 compounds, 1.3% hits | Potency, µM (doses to about 46 µM), for inactives: at the highest dose activity change, positive = activation, usual class: activators | HEK293T ELG1-luciferase reporter, luminescence, 16 h; note: % of control where 0% means no effect; nearly all actives have a fitted effect of over 60% in size
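HEK293T cells expressing luciferase-tagged ELG1 were exposed to compound or DMSO vehicle for 16 hr at 37 °C and 5% CO2. Luciferase activity was then measured with ONE-Glo after 30 min at room temperature.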
NPC1 prom act: activators of NPC1 promoter; 320,000 compounds, 2.4% hits; Huh7 NPC1 promoter luciferase reporter, 24 h; Potency, µM (titrated, usually from 9.22 µM), for the others: top-dose activation, hits mostly activators; note: % of control where 0% means no effect; nearly all actives have a fitted effect of over 60% in size
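Stable NPC1-promoter luciferase Huh7 line; cpd (DMSO) 24 h, 37 °C, 5% CO2; Amplite luciferase reagent 10 min RT; luminescence readout. qHTS format.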
Rab9 promoter act: activates the Rab9 promoter; 320,000 compounds, 2.8% hits; AID 485297; Potency, µM (top dose mostly 9.22 µM), inactives show at the highest dose activation, negative = inhibition, usual class: activators; Huh7 Rab9 promoter-luciferase reporter, luminescence, 24 h; note: % of control where 0% means no effect; nearly all actives have a fitted effect of over 60% in size
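Luminescence read-out: Huh7 cells stably expressing Rab9-luciferase, treated 24 h with compound at 37 °C, then lysed with luciferase reagent for 10 min at ambient before reading.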
SMN2 splice up: enhancers of SMN2 splice variant expression | Potency, µM (highest dose often 46.1 µM), without a hit: top-dose activity change, positive = activation, usual class: activators | 210,000 compounds, 2.8% hits | AID 1458 | HEK293 SMN2-luciferase splicing reporter, luminescence, 30-36 h; note: % of control where 0% means no effect; nearly all actives have a fitted effect of over 55% in size
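qHTS luciferase splicing reporter: luminescence rises when SMN2 exon 7 is included in transfected HEK293 cells. Compound exposure lasted 30-36 h at 37C, with 4.5 mM final sodium butyrate as control, followed by a ONE-Glo read.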
ELG1 repair inh: blocks ELG1-dependent DNA repair in HEK293T cells; HEK293T ELG1-luciferase reporter, luminescence, 16 h; DNA damage induced by 5-fluorouridine; Potency, µM (series often up to 46.1 µM), for the others: top-dose activity change, negative = inhibition, most hits filed as inhibitors; 330,000 compounds, 2.3% hits; note: % is set by controls: 0 for no effect and ±100 for the full control effect; nearly all actives have a fitted effect of over 55% in size
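Luminescence from the luciferase reporter, measured 30 min after ONE-Glo reagent at room temperature, was the read-out. Beforehand, 2,000 cells per well were exposed for 16 hr at 37 °C to 5-fluorouridine together with compound or vehicle.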
FLuc modulator: firefly luciferase modulation, counter-screen for miR-21 project. AID 588342. Potency, µM (highest dose often 57.5 µM), without a hit: at the top dose activity change, negative = inhibition, actives largely listed as inhibitors. P08659. purified FLuc, Km substrates, luminescence inhibition. 360,000 compounds, 6.9% hits;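 note: plate controls were vehicle for no effect and reference inhibitor for full effect; nearly all actives have a fitted effect of over 55% in size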
Target sequence (P08659 whole entry, looked up): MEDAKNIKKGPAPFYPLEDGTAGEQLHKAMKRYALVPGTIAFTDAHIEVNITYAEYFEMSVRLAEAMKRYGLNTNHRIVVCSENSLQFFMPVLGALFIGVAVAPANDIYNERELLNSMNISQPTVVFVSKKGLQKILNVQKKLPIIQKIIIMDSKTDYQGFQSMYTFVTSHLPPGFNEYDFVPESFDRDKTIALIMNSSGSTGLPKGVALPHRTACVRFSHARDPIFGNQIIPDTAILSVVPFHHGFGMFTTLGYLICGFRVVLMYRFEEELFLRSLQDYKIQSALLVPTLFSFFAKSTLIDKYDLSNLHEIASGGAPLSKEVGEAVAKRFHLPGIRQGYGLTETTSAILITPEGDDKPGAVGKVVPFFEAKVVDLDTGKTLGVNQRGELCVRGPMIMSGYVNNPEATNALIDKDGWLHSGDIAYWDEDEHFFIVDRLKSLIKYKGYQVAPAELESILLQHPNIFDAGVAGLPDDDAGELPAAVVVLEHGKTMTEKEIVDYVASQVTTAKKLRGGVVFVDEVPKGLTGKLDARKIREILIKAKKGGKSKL
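Purified P. pyralis luciferase, 10 nM final, with Km-level 10 uM D-luciferin and 10 uM ATP in 50 mM Tris acetate pH 7.5, 10 mM Mg acetate, 0.01% Tween-20, 0.05% BSA; 6-point qHTS titration about 60 µM downward; luminescence read.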
Active calls of the source: *; ? = inconclusive; · = no result given; ! = a repeat was not active; [ ] = remark or other dose. Calls come from the whole dose curve; as a rule, active = well fitted curve in the direction sought with a large enough effect; inconclusive = small, poorly fitted or top-dose-only effect, or another doubt; inactive = no such curve, though single readings can be large; an effect the other way counts as inactive or inconclusive. Potency is the fitted concentration of half-maximal effect.

SMILES	ELG1 genotoxic	NPC1 prom act	Rab9 promoter act	SMN2 splice up	ELG1 repair inh	FLuc modulator
CCn1c(SCC(=O)O)nnc1-c1cc2c(C)nn(-c3ccccc3)c2s1	1%	2%	0%	-6%	?	9.5µM*
CCc1nnc(NC(=O)c2nc(Cl)ccc2Cl)s1	5%	1%	7%	·	16%	3%
O=C1c2ccccc2C(=O)N1CCCCc1cn(C[C@H]2CC[C@H](Cn3cc(CCCCN4C(=O)c5ccccc5C4=O)nn3)O2)nn1	-6%	·	·	·	8.2µM*	·
CC(C)(C)c1cc(NCc2ccccn2)n2ncc(-c3ccccc3)c2n1	-2%	23%	17%	·	4%	17µM*
CC1CCc2nc(NC(=O)COc3ccc(C(C)(C)C)cc3)sc2C1 (stereo unspecified)	·	·	·	·	·	-8%
CN(Cc1ccccc1)Cc1c(F)cccc1F	-5%	-2%	-4%	1.4µM*	9%	15%
CN(c1ccccc1)S(=O)(=O)c1nnc(NC(=O)COc2ccccc2)s1	-2%	3%	-2%	·	8%	0.43µM*!
Cc1ccc(/C(N)=N/OC(=O)CCC2CCCCC2)cc1	9%	11%	18%	16%	?	19µM*
COC(=O)c1ccc(OCc2cc(=O)n3ccsc3n2)cc1	25%	?	?	14µM*	?	?
COc1ccc(C)c2sc(=NC(=O)c3ccccc3)n(C)c12	6.5µM*	?	2.8µM*	11µM*	?	2.1µM*
O=C(/C=C/c1ccccc1)N1CCN(C(=O)c2ccco2)CC1	-1%	-3%	3%	?	18%	-10%
COc1cc(NC(=O)CN(C)Cc2ccc(OC(F)F)cc2)c(C)cc1[N+](=O)[O-]	-7%	-3%	0%	·	?	-1%
O=C(c1ccc(S(=O)(=O)N2CCCCC2)cc1)N1CCN(CCN2C(=O)c3cccc4cccc(c34)C2=O)CC1	-15%	-11%	-7%	-108%	3.3µM*	-3%
COc1cc(C(=O)Nc2ccc(C(C)=O)cc2)c(Br)c(OC)c1OC	8%	24%	?	?	?	17µM*
CCn1cc(C(=O)Nc2ncccc2O)c(=O)c2cc(F)c(N3CCN(C(=O)c4ccco4)CC3)cc21	-9%	-5%	-4%	·	?	2%
Cc1ccccc1NC(=O)COC(=O)C1C2CC3OC(=O)C1C3C2 (stereo unspecified)	-2%	-6%	4%	·	-8%	-10%
COc1ccc(Nc2nc(N)nc(SCc3nnc(C)s3)n2)cc1	?	26%	?	?	?	24µM*
COc1ccc(-c2csc(NC(C)=O)n2)cc1OC	15%	5%	1%	12%	?	-11%[2.3 µM]
O=C(N/N=C/c1cccnc1)c1cc(Br)ccc1O	?	3.2µM*	4µM*	·	?	4.8µM*
Cn1c(=O)c2c(SCC(=O)NCc3ccco3)nc(-c3cccc(F)c3)nc2n(C)c1=O	·	·	·	·	·	-5%
O=C(c1ccco1)N1CCC2(CC1)CCN(c1cccc(-c3ccccc3)c1)CC2	·	·	·	-40%	·	·
O=C(CC(c1ccccc1)c1ccco1)Nc1nccs1 (stereo unspecified)	1%	-4%	-6%	-20%	2%	0%
COc1ccc(/C=N/Nc2nc(-c3cccc(S(=O)(=O)N4CCCC4)c3)cs2)cc1OC	-7%	-1%	-13%	-66%	?	?
Cc1cccc2c1OCC/C2=N\NC(=O)COc1ccccc1	?	?	?	9%	?	19µM*
O=C(CN1CCOCC1)Nc1ccc(-c2nc3ccccc3[nH]2)cc1	?	?	?	25%	?	13µM*
O=C(NCc1ccccc1)C1CCCN1C(=O)Nc1ccccc1[N+](=O)[O-] (stereo unspecified)	2%	-5%	5%	·	1%	-3%
O=C(CCN1C(=O)/C(=C/C=C/c2ccccc2)SC1=S)Nc1ccccn1	17%	0%	5%	·	?	24µM*
O=C(CN1C(=O)c2ccccc2S1(=O)=O)c1ccc2c(c1)OCCCO2	-15%	-40%	-54%	·	1µM*	2.1µM*
O=C(CN1C(=O)S/C(=C\C=C\c2ccccc2)C1=O)Nc1ccc(C(=O)O)cc1	8%	3%	3%	·	1%	6µM*
CC1(C)CC(NC(=O)c2ccc(Cl)c(S(=O)(=O)N(Cc3ccccc3)c3ccccc3)c2)CC(C)(C)N1	9%	-7%	-2%	·	-10%	-1%
